This is one part of a sample in which hits are shown more often than they occur.
BLM helicase inh = inhibitors of human Bloom syndrome helicase BLM | Potency, µM (highest dose often 56.1 µM), actives largely listed as inhibitors | P54132 | AID 2528 | recombinant BLM DNA unwinding, fluorescence dequenching | 0.2% of 350,000 active; note: nearly all actives have a fitted effect of over 35% in size
APE1 inh = inhibitors of human APE1 endonuclease | P27695 | 0.35% of 350,000 active | recombinant APE1, TAMRA/BHQ-2 abasic DNA cleavage fluorescence | Potency, µM (highest dose often 65.8 µM), most hits filed as inhibitors; note: nearly all actives have a fitted effect of over 55% in size
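Measures dequenching upon AP-site incision of a 5'-TAMRA/3'-BHQ-2 THF-containing duplex, 50 nM; human APE1 0.75 nM after 15 min room-temperature exposure to compound; kinetic three-point read at one-minute spacing.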
RECQ1 helicase = blocks DNA unwinding by human RECQ1; P46063; RECQ1 DNA unwinding, red fluorescence kinetic read; Potency, µM (series often up to 57.3 µM), most hits filed as inhibitors; 0.54% of 240,000 active; AID 2549; note: nearly all actives have a fitted effect of over 30% in size
Target sequence (P46063 whole entry, looked up): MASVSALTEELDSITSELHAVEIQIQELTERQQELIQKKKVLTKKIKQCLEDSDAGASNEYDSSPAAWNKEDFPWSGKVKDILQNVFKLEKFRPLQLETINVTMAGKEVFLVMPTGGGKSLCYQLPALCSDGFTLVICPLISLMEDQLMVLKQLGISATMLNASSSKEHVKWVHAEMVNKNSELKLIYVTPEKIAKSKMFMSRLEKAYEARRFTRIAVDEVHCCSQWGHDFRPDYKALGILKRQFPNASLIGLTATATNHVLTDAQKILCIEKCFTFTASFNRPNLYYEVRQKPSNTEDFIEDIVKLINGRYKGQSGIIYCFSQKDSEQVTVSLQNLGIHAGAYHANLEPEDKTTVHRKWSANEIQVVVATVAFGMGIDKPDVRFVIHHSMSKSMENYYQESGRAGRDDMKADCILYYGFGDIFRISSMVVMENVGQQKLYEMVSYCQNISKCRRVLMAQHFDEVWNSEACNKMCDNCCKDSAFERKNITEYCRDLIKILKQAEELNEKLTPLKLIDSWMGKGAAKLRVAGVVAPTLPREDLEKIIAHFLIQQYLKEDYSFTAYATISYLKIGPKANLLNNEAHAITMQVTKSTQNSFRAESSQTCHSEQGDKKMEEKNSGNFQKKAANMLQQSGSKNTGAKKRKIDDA
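RECQ1T1 50 nM; forked duplex (20 bp + 30-nt ss tails) 200 nM, ATP 2 mM final; pH 8.0, 2 mM MgCl2, 2.5 ug/ml poly(dI-dC); 15 min compound preincubation; discontinuous kinetic read over 2 h at RT.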
TDP1 block = blocks human tyrosyl-DNA phosphodiesterase 1 | Q9NUW8 | recombinant TDP1, AlphaScreen DNA substrate cleavage | Potency, µM (highest dose often 130 µM), actives largely listed as inhibitors | 0.28% of 350,000 active; note: nearly all actives have a fitted effect of over 40% in size
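AlphaScreen read-out: signal falls as enzyme removes the 3' tyrosine-FITC from a 5'-biotinylated DNA oligo (15 nM, 5 min, RT). Enzyme was E. coli-made recombinant Tdp1 at 1 nM, exposed to compound for 15 min beforehand; beads 10 ug/ml, 10 min.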
KAT2A inh = GCN5L2 (KAT2A) acetyltransferase inhibition | Potency, µM (doses to about 58.9 µM), usual class: inhibitors | Q92830 | GCN5L2 HAT assay, ThioGlo1 CoA-SH fluorescence | AID 504327 | 0.21% of 390,000 active
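Titration-based screen in which CoA formation is detected via maleimide probe ThioGlo1 (50uM) turning fluorescent on thiol reaction; substrates H3(1-25) 75uM and acetyl-CoA 70uM, GCN5L2 20nM, 20 min incubation at room temperature.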
JMJD2E inh = blocks human JMJD2E demethylase activity; B2RXH2; JMJD2E catalytic domain, FDH-coupled NADH fluorescence (FDH is formaldehyde dehydrogenase); Potency, µM (top dose mostly 57.1 µM), most hits filed as inhibitors; 1.6% of 230,000 active; active = well fitted inhibition curve with a large enough effect, not every such curve was filed as active; inconclusive = small, poorly fitted or top-dose-only effect, or another doubt; inactive = no such curve, though single readings can be large or run the other way; note: nearly all actives have a fitted effect of over 50% in size
Numbers stand for hits; 0 = inactive; ? = inconclusive; - = no result given; [ ] = dose if it differs, or a comment. Unless noted, calls come from the whole dose curve; as a rule, active = well fitted curve in the direction sought with a large enough effect; inconclusive = small, poorly fitted or top-dose-only effect, or another doubt; inactive = no such curve, though single readings can be large; an effect the other way counts as inactive or inconclusive.

SMILES	BLM helicase inh	APE1 inh	RECQ1 helicase	TDP1 block	KAT2A inh	JMJD2E inh
COc1cc([C@@H]2CC(=O)c3c(O)cc(O)cc3O2)ccc1O	0	0	0	0	0	-
O=c1cc2ncc(-c3[nH]ncc3[N+](=O)[O-])cn2[nH]1	0	0	0	0	0	?
O=C1c2ccccc2C(=O)N1CCCCCCc1ccccc1	-	0	-	35µM	0	-
COc1cc(OC)cc(C(=O)Oc2ccc(/C=N/Nc3nc4ccccc4s3)cc2OC)c1	0	0	0	0	0	35µM
Cc1cccc(C(=O)NC(=O)Nc2ccc(-n3nc(C(F)(F)F)cc3C(F)(F)F)cc2)c1	0	-	-	0	0	-
O=C(N/N=C1\CCCc2ccccc21)c1cccc([N+](=O)[O-])c1	0	0	0	0	32µM	0
COC(=O)C1=C(C(=O)OC)[C@@H]2Nc3ccccc3[C@@]23C[C@@H](C(=O)OC)N(S(=O)(=O)c2cccs2)C3=N1	0[12.4 µM]	0[12.4 µM]	0[11.5 µM]	0[21 µM]	-	0[11.4 µM]
COc1ccc2c(c1)c1c(c(=O)n(Cc3ccccc3)c(=O)n1CC(=O)Nc1ccc(C)cc1C)n2C	0	-	-	0	0	-
O=S(=O)(Nc1ccccc1)c1cccc2nsnc12	0	7.5µM	-	-	0	-
O=C(/C=C\c1ccc(O)c(O)c1)O[C@@H]1C[C@](O)(C(=O)O)C[C@@H](O)[C@@H]1O	0	0	0	0[21 µM]	0	4.5µM
COc1ccc(OC)c2c1C(=O)C(Cl)=C(Cl)C2=O	0	0	0	-	12.6µM	?
O[C@@H]([C@H](O)[C@@H](O)CBr)[C@@H](O)CBr	-	0	0	0	-	-
CCN(C)c1ccc(/C=N\n2nnnc2N)cc1	0	0	0	50µM	0	?
O=C(CCCCCNC(=O)c1ccccc1Br)N=Nc1c(O)[nH]c2ccccc12	0	25µM	0	?	0	0
CCCn1c(CNc2ccccc2O)nc2ccccc21	0	0	0	0	?	14.1µM
CCN1/C(=C/C=C/c2sc3ccccc3[n+]2CC)Sc2ccccc21	31.6µM	23.8µM	-	-	?	-
Cn1c(=O)c(C(=O)COC(=O)c2cc(-c3ccco3)nc3ccccc23)c(N)n(CC2CC2)c1=O	?	?	32µM	0	0	?
C/C(=N\Nc1ccc(C(=O)O)cc1)c1ccc(Br)cc1	0	25.1µM	0	-	0	0
O=C1NC(=O)/C(=C/c2ccc(-c3cc(C(=O)O)ccc3Cl)o2)S1	0	0	-	32µM	0	-
O=C(NCCN1CCOCC1)C1(C(F)(F)F)C/C(=C\CCO)CCCO1 (stereo unspecified)	0	0	0	0	-	-
Cc1ccc(-c2cc(C(=O)NCc3ccco3)c3ccccc3n2)o1	0	32µM	?	-	?	?
COc1ccc(C(=O)Nc2nc3c(s2)CCc2cc(OC)ccc2-3)cc1	0	-	-	0	0	-
O=C(O)c1cccc(-c2ccc(/C=N/n3cnc4sc5c(c4c3=O)CCCC5)o2)c1	0	?	0	17.8µM	0	?
Cn1c2ccccc2c(=O)c2ccc(NCCc3cccs3)cc21	-	0	-	0	10µM	-
COc1ccc(NC(=O)c2cc(-c3ccco3)nc3ccccc23)cn1	-	?	-	14µM	0	-
SMILES	BLM helicase inh	APE1 inh	RECQ1 helicase	TDP1 block	KAT2A inh	JMJD2E inh
C/C=C\C1=C(CO)C(=O)[C@@H]2OC2C1=O (stereo partly specified)	0[12.4 µM]	1.58µM	3.55µM	?	-	-
CCCN(CCC)C(=O)CC(c1ccc(F)cc1)c1ccco1 (stereo unspecified)	0	0	0	0	0	0
Cc1nc2ccccc2c(=O)n1/N=C/c1ccc(O)cc1O	0	0	0	0	0	?
Cc1cccc(-c2csc(N3CCC(C(N)=O)CC3)n2)c1	-	0	-	-	-	-
CC(=O)c1ccsc1-c1c(C)cc2oc(=O)cc(-c3ccccc3)c2c1C	0	0	22µM	0	0	-
Cc1c(C(=O)NCc2cccc(Cl)c2)sc2ncnc(N(C)C3CCCCC3)c12	0	-	-	0	0	-
Nc1ccc(C(=O)OCC(=O)N2CCc3ccccc3C2)cc1[N+](=O)[O-]	0	0	0	0	0	0
COCCn1c(N)c(S(=O)(=O)c2cccs2)c2nc3ccccc3nc21	?	0	0	0	0	?
O=C(O)C1Cc2ccccc2CN1C(=O)COc1ccc(Cl)cc1Cl (stereo unspecified)	0	?	0	0	0	0
Cc1cnc2c3c(cc(Cl)c2c1)-c1ccccc1S(=O)(=O)N3	-	-	-	0	-	-
CCOC(=O)c1sc2nc(N3CCOCC3)c3c(c2c1N)CCCC3	0	0	0	0	0	?
COc1ccccc1NC(=O)Cn1c(O)c(N=NC(=O)c2ccccc2O)c2ccccc21	18µM	0	0	0	0	0
O=C1c2cccc3c2[C@@H](CCC3)CN1[C@@H]1CN2CCC1CC2	0	-	-	-	0	-
CCOC(=O)c1c(NC(=O)CN2CCCc3ccccc32)sc(C(C)=O)c1C	0	0	0	0	0	0
O=C1CC(=O)N(CCc2ccccc2)C(=O)N1CCc1ccccc1	0	0	0	0	0	0
O=C(O)C(Cc1ccccc1)N1C(=O)/C(=C/C=C/c2ccco2)SC1=S (stereo unspecified)	22µM	1.6µM	2.8µM	-	8.9µM	7.9µM
CC(N)CCCP(=O)(O)O (stereo unspecified)	-	0	0	0	0	-
Cc1nnc(N2CCC(C(=O)NCc3cccc(Cl)c3)CC2)c2nn(-c3ccccc3)c(C)c12	0	-	-	0	0	-
COc1cc(F)c(S(=O)(=O)N2CCN(S(=O)(=O)c3ccc(N)cc3)CC2)c(F)c1	-	-	-	0	-	-
CC(=O)n1cc([C@@H]2C=C(C(=O)N3CCN(Cc4ccccc4)CC3)O[C@H](OCc3ccc(CO)cc3)C2)c2ccccc21	0	0	0	0	0	20µM
Cc1ccc(C(=O)NCc2ccco2)cc1	0	0	-	3.2µM	0	-
